DT40 TDP1 CPT – qHTS for Inhibitors of human tyrosyl-DNA phosphodiesterase 1 (TDP1): qHTS in cells in presence of CPT; chicken DT40 Tdp1-/-;hTDP1 cells + 20 nM CPT, ATP luminescence, 48 h; Potency, µM (top dose mostly 46.2 µM), for the others: at the top dose activity change, negative = growth inhibition, actives largely listed as inhibitors; 420,000 compounds, 12% hits; AID 686979, 2013; note: % is set by controls: 0 for no effect and ±100 for the full control effect; nearly all actives have a fitted effect of over 55% in size
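Chicken DT40 Tdp1-/- cells complemented with human TDP1, 400 cells/well, exposed to compounds plus 20 nM camptothecin for at least 48 h at 37 C; viability read as ATP content by CellTiter-Glo luminescence.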
TGFb inhibitor – qHTS for Inhibitors of TGF-b; HepG2 CAGA-GFP TGF-b/SMAD3 reporter, GFP fluorescence, 18 h; TGF-beta stimulated, 500 pg/mL final; Potency, µM (top dose mostly 46.1 µM), for inactives: at the top dose activity, negative = inhibition, most hits filed as inhibitors; AID 588855, 2011; 410,000 compounds, 1.2% hits; note: % is set by controls: 0 for no effect and ±100 for the full control effect; nearly all actives have a fitted effect of over 65% in size
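Inhibition of TGF-beta-driven CAGA-GFP reporter expression in HEPG2 cells is measured by cellular GFP fluorescence after 18 h stimulation with 500 pg/mL recombinant TGF-beta in 1% FBS medium at 37 degrees C.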
S2 tox – Viability Counterscreen for Primary qHTS for Inhibitors of ATXN expression | 400,000 compounds, 0.49% hits | S2 cells (HEK-293 line with an ATXN2-luciferase reporter) viability, CellTiter-Fluor protease fluorescence, 24 h | Potency, µM (series often up to 56.7 µM), hits mostly cytotoxic; note: nearly all actives have a fitted effect of over 40% in size
ATXN2 expr inh – Primary qHTS for Inhibitors of ATXN expression | HEK-293 ATXN2-luciferase reporter, luminescence, 24 h | Potency, µM (doses to about 57 µM), for the others: top-dose activity change, negative = inhibition, hits mostly inhibitors | 360,000 compounds, 0.72% hits; note: % is set by controls: 0 for no effect and ±100 for the full control effect; nearly all actives have a fitted effect of over 55% in size
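qHTS (up to 57 uM final) was run with 24 h compound exposure of reporter cells at 37 °C. Each well was multiplexed: SteadyGlo luminescence measured ATXN2-luciferase expression after a fluorogenic Gly-Phe-AFC viability readout (25 uM final).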
HepG2 viability – qHTS for Inhibitors of TGF-b: Cytotox Counterscreen. HepG2 CAGA-GFP viability, ATP luminescence, 18 h. Potency, µM (titrated, usually from 46.1 µM), for the others: at the top dose activity change, negative = cytotoxicity, actives largely listed as cytotoxic. 410,000 compounds, 0.76% hits. AID 588856, 2011
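HepG2 CAGA-GFP cells (1000/well, DMEM with 1% FBS) received compound, then TGF-beta at 500 pg/mL final, and were incubated 18 hours at 37 degrees C. Viability was read by CellTiter-Glo luminescence. Media-only wells were set as complete cell-killing and DMSO as no toxicity.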
TDP1 cell noCPT – qHTS for Inhibitors of human tyrosyl-DNA phosphodiesterase 1 (TDP1): qHTS in cells in absence of CPT. DT40 Tdp1-/- hTDP1 cells, no CPT, ATP luminescence, 48 h. Potency, µM (series often up to 46.2 µM), for inactives: at the top dose activity change, negative = growth inhibition, hits mostly inhibitors. 420,000 compounds, 15% hits. AID 686978, 2013; note: % is set by controls: 0 for no effect and ±100 for the full control effect; nearly all actives have a fitted effect of over 55% in size
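Compound effects on proliferation are scored in DT40 Tdp1-/-;hTDP1 cells in the absence of CPT. ATP levels (CellTiter-Glo luminescence) are recorded after a ≥48 hr, 37 °C incubation.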
* hit, by the source's call; i = inactive; ? = inconclusive; . = no result shown; [ ] = remark or other dose. Most compounds without a hit are left out; they make up all but 17% or so of the library. Calls come from the whole dose curve; as a rule, active = well fitted curve in the direction sought with a large enough effect; inconclusive = small, poorly fitted or top-dose-only effect, or another doubt; inactive = no such curve, though single readings can be large; an effect the other way counts as inactive or inconclusive. Potency is the fitted concentration of half-maximal effect.

SMILES | DT40 TDP1 CPT | TGFb inhibitor | S2 tox | ATXN2 expr inh | HepG2 viability | TDP1 cell noCPT
CCC(=O)Nc1c(C#N)c2nc3ccccc3nc2n1-c1ccc(C)cc1 | -7% | -23% | . | -10% | -18% | -3%
CCN(c1ccccc1)S(=O)(=O)c1nnc(NC(=O)COc2ccc(OC)cc2)s1 | -2% | -1% | . | . | -7% | -8%
CCOc1ccccc1NC(=O)Cn1c(=O)n(CCC(=O)NCc2ccc3c(c2)OCO3)c(=O)c2ccccc21 | ? | -5% | . | . | 0% | 12µM*
Cc1nc2ccc(NS(=O)(=O)c3ccc(Br)cc3)cc2s1 | 13µM* | -26% | i | . | -13% | 5.2µM*
COc1ccc(N2C(=O)/C(=C\c3ccco3)N=C2SCC(=O)NC(C)C)cc1Cl | 8% | 3% | i | 3% | 9% | -1%
COc1ccc(CCNC(=S)Nc2ccc(C(C)C)cc2)cc1 | ? | 16µM* | i | . | -72% | 18µM*
CCN(CC)c1ccc(/C=N/NC(=O)c2cccc(S(=O)(=O)N3CCOCC3)c2)c(O)c1 | 4.1µM* | ? | . | 1.9µM* | -4% | 5.8µM*
O=C(Cc1ccc(S(=O)(=O)N2CCCCC2)s1)Nc1ccc(F)c(F)c1 | 16µM* | ? | i | -15% | -44% | 23µM*
CSc1ccccc1NC(=S)N/N=C/c1cccn1Cc1ccc(F)cc1 | ? | -1% | i | -3% | -21% | 23µM*
CCCC(=O)NC(c1ccc2c(c1)OCO2)c1cc(Cl)c2cccnc2c1O (configuration not stated) | 4.6µM* | ? | i | 8.9µM* | -7% | 3.7µM*
CNC(=O)c1ccc2nc(-c3ccco3)c(-c3ccco3)nc2c1 | 20µM* | -13% | . | . | -37% | ?
CCCCN(C(=O)C1CC(=O)N(c2ccc(CC)cc2)C1)c1c(N)n(CCC)c(=O)[nH]c1=O (configuration not stated) | -24% | -16% | i | -1% | -23% | -5%
OCc1ccccc1O | 13% | . | i | 16% | . | -5%
CCOc1ccc(NC(=O)CSc2nnc3c(n2)[nH]c2ccc(S(=O)(=O)N(C)C)cc23)cc1 | 12% | . | . | . | . | ?
COc1ccc(Nc2cc(C)nc3c(C)cccc23)cc1OC | -24% | -9% | ? | -13% | -18% | -42%
CCCC(=O)N(c1ccc2oc(C)c(C(C)=O)c2c1)S(=O)(=O)c1ccc(C)cc1 | . | ? | i | -6% | -23% | .
O=C(O)C1CCN(S(=O)(=O)c2ccc3[nH]ccc3c2)CC1 | 10% | 34% | i | . | -8% | -4%
COc1ccccc1NS(=O)(=O)c1ccc(S(=O)(=O)N2CCOCC2)cc1 | 7% | -1% | i | 12% | 14% | 6%
C/C(=N\NC(=O)c1ccncc1)c1cccc(NC(=O)c2ccc(C(C)(C)C)cc2)c1 | 16µM* | -4% | ? | ? | -1% | 16µM*
O=C(NCc1cccs1)c1ccc2c(c1)N(Cc1ccccc1Cl)C(=O)c1ccccc1S2 | -15% | -12% | i | -7% | -8% | -25%
O=C(CCCN1C(=O)/C(=C/c2ccccc2Cl)SC1=S)Nc1cccnc1 | 4.6µM* | -1% | 14µM* | ? | -1% | 16µM*
Cc1ccccc1Cn1c(CN2CCc3ccccc3C2)nc2c1c(=O)n(C)c(=O)n2C | ? | ? | i | -5% | -29% | 21µM*
COCCn1c(=O)c(-c2cccc(C#N)c2)nc2cnc(N3CCNCC3)nc21 | -6% | . | . | . | . | ?
Cc1ccc(C2=CC(c3c(F)cccc3Cl)n3ncnc3N2)cc1C (configuration not stated) | ? | -14% | . | -10% | -10% | ?
CCC1CN(C(=O)NCc2cccc(OC)c2)c2cc(Cl)ccc2O1 (configuration not stated) | 15µM* | ? | i | -7% | -27% | ?
SMILES | DT40 TDP1 CPT | TGFb inhibitor | S2 tox | ATXN2 expr inh | HepG2 viability | TDP1 cell noCPT
CCC[C@@H]1C=C(C(=O)OCC)[C@H](c2ccccc2)N1S(=O)(=O)c1ccc(C)cc1 | 5.2µM* | ? | i | -10% | -21% | 5.2µM*
CCOC(=O)c1sc(NC(=O)CSc2n[nH]c(-c3ccccc3)n2)c(C#N)c1C | 12µM* | ? | ? | -18% | -24% | ?
O=C(COC(=O)C1CC1)Nc1ccc(S(=O)(=O)N2CCOCC2)cc1 | -10% | 18% | i | 1% | -38% | -17%
CC1CCc2nc(NC(=O)Cc3cccs3)sc2C1 (configuration not stated) | -11% | 2% | i | 63% | -2% | ?
O=c1c2ccccc2nc(SCc2nc3ccccc3s2)n1Cc1ccco1 | 13µM* | -7% | i | -13% | -12% | 18µM*
COc1ccc(C2C(C(=O)Nc3ccccc3)=C(C)Nc3c(C(=O)Nc4ccccc4)cnn32)cc1 (configuration not stated) | ? | -29% | . | . | -43% | ?
O=C1OCCOC2CCCc3oc(C4=CCCCC4)c1c32 (configuration not stated) | -11% | . | i | 0% | . | -11%
CCOC(=O)C1CCN(C(=O)C2CCN(c3nc4ccc(OC)cc4s3)CC2)CC1 | 13µM* | -19% | i | -12% | -2% | 16µM*
CCCn1c(SCC(=O)NCCc2ccc(Cl)cc2Cl)n[nH]c1=O | -22% | 4% | i | -2% | -26% | -20%
C[C@@H](Oc1ccc2[nH]nc(C=Cc3cnn(CCO)c3)c2c1)c1c(Cl)cncc1Cl | . | . | . | 22µM* | . | .
O=C(NC1=NCCS1)c1cccc(S(=O)(=O)N2CCOCC2)c1 | 1% | -3% | i | 1% | -3% | 10%
CCOC(=O)[C@]12CCCC=C1N(Cc1ccc(Cl)cc1Cl)C(=O)[C@H](CC(=O)N1CCCC1)C2 | ? | . | ? | -19% | . | ?
CCCCC(CC)CN=C(N)NC(N)=NCCCCCCN=C(N)NC(N)=NCC(CC)CCCC (configuration not stated) | 13µM* | ? | 13µM* | 10µM* | 11µM* | 9.2µM*
COc1cccc(/C=N/Nc2cc(-n3nc(C)cc3-c3ccccc3)ncn2)c1O | 0.82µM* | ? | ? | ? | -61% | 0.65µM*
COc1ccc(Cl)cc1NC(=O)C(C)n1nnc2sc3c(c2c1=O)CCCC3 (configuration not stated) | 21µM* | -2% | i | -5% | -7% | 13µM*

Screening results (PubChem)
